In PubChem BioAssay AID1159580 (chemical genetic matrix, 2015):
Among all 5,500 compounds or so, about 2,000 (36%) were called active. Roughly 18% stayed inconclusive and do not appear here. Rule as the data show it: active = normalized growth mostly below about 0.91 (no sharp cut-off); inconclusive = no clear call, values can overlap the other calls; inactive = mostly above about 0.92. Some of the results follow.

Assay: chemical genetic growth profiling, strain panel (AID 1159580);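 also: tested at 20 µM; growth read once vehicle control cultures reached saturation at 30 °C; 1 = growth at the plate median or of vehicle wells; lower values mean less growth of the strain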
Conditions: growth OD

Measured: normalized growth

CCOc1ccc2c(c1)C(C)=CC(C)(C)N2
inactive: S. cerevisiae deletion strains, locus YJR043C, strain POL32, active compounds read low 0.979 | S. cerevisiae deletion strains, locus YJR075W, strain HOC1, active compounds read low 0.975 | S. cerevisiae deletion strains, locus YKL009W, strain mrt4, active compounds read low 0.988 | S. cerevisiae deletion strains, locus YKL068W, active compounds read low 0.989 | S. cerevisiae deletion strains, locus YKL085W, strain MDH1 (second series), active compounds read low 0.987 | S. cerevisiae deletion strains, locus YKL085W, strain MDH1, active compounds read low 0.987 | S. cerevisiae deletion strains, locus YKL160W, strain elf1, active compounds read low 0.996 | S. cerevisiae deletion strains, locus YKL190W, strain CNB1, active compounds read low 0.997 | S. cerevisiae deletion strains, locus YKR001C, strain vps1, active compounds read low 0.976 | S. cerevisiae deletion strains, locus YKR026C, strain gcn3, active compounds read low 0.979 | S. cerevisiae deletion strains, locus YKR091W, strain srl3, active compounds read low 0.98 | S. cerevisiae deletion strains, locus YLL001W, strain dnm1, active compounds read low 1 | S. cerevisiae deletion strains, locus YLL026W, active compounds read low 0.986 | S. cerevisiae deletion strains, locus YLL041C, strain sdh2, active compounds read low 0.989 | S. cerevisiae deletion strains, locus YLR027C, strain aat2, active compounds read low 1.01 | S. cerevisiae deletion strains, locus YLR039C, strain RIC1, active compounds read low 0.997 | S. cerevisiae deletion strains, locus YLR058C, strain SHM2, active compounds read low 0.984 | S. cerevisiae deletion strains, locus YLR102C, strain apc9, active compounds read low 0.992 | S. cerevisiae deletion strains, locus YLR221C, strain rsa3, active compounds read low 1 | S. cerevisiae deletion strains, locus YLR258W, strain gsy2, active compounds read low 0.997 | S. cerevisiae deletion strains, locus YLR262C, strain YPT6 (second series), active compounds read low 0.981 | S. cerevisiae deletion strains, locus YLR262C, strain YPT6, active compounds read low 0.969 | S. cerevisiae deletion strains, locus YLR268W, strain sec22, active compounds read low 0.924 | S. cerevisiae deletion strains, locus YLR320W, strain mms22, active compounds read low 0.982 | S. cerevisiae deletion strains, locus YLR330W, strain CHS5, active compounds read low 1 | S. cerevisiae deletion strains, locus YLR342W, strain FKS1 (second series), active compounds read low 0.999 | S. cerevisiae deletion strains, locus YLR342W, strain FKS1, active compounds read low 0.987 | S. cerevisiae deletion strains, locus YLR357W, strain rsc2, active compounds read low 0.963 | S. cerevisiae deletion strains, locus YLR370C, strain arc18, active compounds read low 0.998 | S. cerevisiae deletion strains, locus YLR371W, strain rom2, active compounds read low 0.976 | S. cerevisiae deletion strains, locus YLR384C, strain iki3, active compounds read low 0.989 | S. cerevisiae deletion strains, locus YLR418C, strain cdc73, active compounds read low 0.983 | S. cerevisiae deletion strains, locus YML016C, strain PPZ1, active compounds read low 0.984 | S. cerevisiae deletion strains, locus YML032C, strain rad52, active compounds read low 0.977 | S. cerevisiae deletion strains, locus YML120C, strain ndi1, active compounds read low 1 | S. cerevisiae deletion strains, locus YML124C, strain tub3, active compounds read low 0.989 | S. cerevisiae deletion strains, locus YMR058W, strain fet3, active compounds read low 0.988 | S. cerevisiae deletion strains, locus YMR078C, strain ctf18, active compounds read low 0.972 | S. cerevisiae deletion strains, locus YMR125W, strain sto1, active compounds read low 0.981 | S. cerevisiae deletion strains, locus YMR129W, active compounds read low 0.991 | S. cerevisiae deletion strains, locus YMR205C, strain PFK2, active compounds read low 0.987 | S. cerevisiae deletion strains, locus YMR223W, strain ubp8, active compounds read low 0.998 | S. cerevisiae deletion strains, locus YMR231W, strain pep5, active compounds read low 0.963 | S. cerevisiae deletion strains, locus YMR263W, strain SAP30, active compounds read low 0.981 | S. cerevisiae deletion strains, locus YMR307W, strain GAS1, active compounds read low 0.971 | S. cerevisiae deletion strains, locus YNL067W, strain RPL9B, active compounds read low 0.977 | S. cerevisiae deletion strains, locus YNL071W, strain lat1, active compounds read low 0.991 | S. cerevisiae deletion strains, locus YNL128W, strain TEP1, active compounds read low 0.99 | S. cerevisiae deletion strains, locus YNL153C, strain GIM3, active compounds read low 0.98 | S. cerevisiae deletion strains, locus YNL209W, strain ssb2, active compounds read low 0.994 | S. cerevisiae deletion strains, locus YNL233W, strain BNI4, active compounds read low 0.978 | S. cerevisiae deletion strains, locus YNL248C, strain rpa49, active compounds read low 0.986 | S. cerevisiae deletion strains, locus YNL250W, strain rad50, active compounds read low 0.986 | S. cerevisiae deletion strains, locus YNL271C, strain bni1, active compounds read low 0.968 | S. cerevisiae deletion strains, locus YNL298W, strain CLA4, active compounds read low 0.974 | S. cerevisiae deletion strains, locus YNL307C, strain MCK1, active compounds read low 0.985 | S. cerevisiae deletion strains, locus YNL322C, strain KRE1 (second series), active compounds read low 0.984 | S. cerevisiae deletion strains, locus YNL322C, strain KRE1, active compounds read low 0.993 | S. cerevisiae deletion strains, locus YNR049C, strain mso1, active compounds read low 0.989 | S. cerevisiae deletion strains, locus YNR052C, strain pop2, active compounds read low 1 | S. cerevisiae deletion strains, locus YOL006C, strain TOP1, active compounds read low 0.841 | S. cerevisiae deletion strains, locus YOL012C, strain htz1 1.09 | S. cerevisiae deletion strains, locus YOL147C, strain pex11, active compounds read low 0.98 | S. cerevisiae deletion strains, locus YOR001W, strain rrp6, active compounds read low 1.01 | S. cerevisiae deletion strains, locus YOR061W, strain CKA2, active compounds read low 0.981 | S. cerevisiae deletion strains, locus YOR069W, strain VPS5, active compounds read low 0.984 | S. cerevisiae deletion strains, locus YOR070C, strain gyp1, active compounds read low 0.995 | S. cerevisiae deletion strains, locus YOR080W, strain dia2, active compounds read low 0.989 | S. cerevisiae deletion strains, locus YOR083W, strain WHI5, active compounds read low 0.989 | S. cerevisiae deletion strains, locus YOR106W, strain vam3, active compounds read low 1 | S. cerevisiae deletion strains, locus YOR136W, strain idh2, active compounds read low 0.99 | S. cerevisiae deletion strains, locus YOR144C, strain elg1, active compounds read low 0.992 | S. cerevisiae deletion strains, locus YOR184W, strain ser1, active compounds read low 0.969 | S. cerevisiae deletion strains, locus YOR265W, strain rbl2, active compounds read low 1.03 | S. cerevisiae deletion strains, locus YOR270C, strain vph1, active compounds read low 1 | S. cerevisiae deletion strains, locus YOR290C, strain snf2, active compounds read low 0.991 | S. cerevisiae deletion strains, locus YOR316C, strain cot1, active compounds read low 0.983 | S. cerevisiae deletion strains, locus YPL051W, strain arl3, active compounds read low 0.985 | S. cerevisiae deletion strains, locus YPL055C, strain LGE1, active compounds read low 0.997 | S. cerevisiae deletion strains, locus YPL078C, strain atp4, active compounds read low 1.02 | S. cerevisiae deletion strains, locus YPL106C, strain sse1, active compounds read low 0.964 | S. cerevisiae deletion strains, locus YPL240C, strain hsp82, active compounds read low 0.991 | S. cerevisiae deletion strains, locus YPL241C, strain CIN2, active compounds read low 0.997 | S. cerevisiae deletion strains, locus YPR119W, strain clb2, active compounds read low 0.984 | S. cerevisiae deletion strains, locus YPR141C, strain kar3, active compounds read low 0.973 | S. cerevisiae deletion strains, locus YPR163C, strain tif3, active compounds read low 0.978 | S. cerevisiae deletion strains, locus YPR167C, strain met16, active compounds read low 0.987 | S. cerevisiae deletion strains, strain wtn01, active compounds read low 0.967 | S. cerevisiae strains, strain wild type, active compounds read low 0.996
